KDM5B inh: Primary screen for KDM5B Histone Demethylases FDH-coupled qHTS | Lysine-specific demethylase 5B (Homo sapiens), Q9UGL1 | KDM5B demethylase, FDH-coupled NADH fluorescence (FDH is formaldehyde dehydrogenase) | Potency, µM (series often up to 57.7 µM), actives largely listed as inhibitors | 220,000 tested, 2.6% active | AID 1347165, 2019; active = well fitted inhibition curve with a large enough effect; also: 0% is about no effect; nearly all actives have a fitted effect of over 70% in size
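Here, H3K4me3 peptide (12.5 µM in substrate mix) is demethylated by KDM5BΔAP, 200 nM final, after 10 min compound exposure. Formaldehyde product is coupled through FDH (0.25 U/mL in mix) to NADH fluorescence; 30-min ΔRFU feeds dose-response curves.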
The depositor's hits bear a star; i = inactive. The sample as a whole holds a higher share of hits than the screen did. Potency is read from the fitted curve at half-maximal effect.

SMILES	KDM5B inh
COc1cccc(CCNC(=O)c2c(C)noc2-c2ccco2)c1	i
COc1ccc(N2CC(NC(=O)Cc3cccs3)CC2=O)cc1OC (stereo not given)	i
CCCCCn1c(=O)[nH]c2cc(C(=O)NCc3ccc(Cl)cc3)ccc2c1=O	i
O=S(=O)(NCc1ccc(Cn2cccn2)cc1)N1CCCCC1	i
CC(C)NC(=O)N1CCN2C(=O)N(C(C)C)C(=O)[C@H]2C1	i
O=C(N[C@H]1CCN2C(=O)c3cc(-c4ccsc4)ccc3NC(=O)[C@@H]2C1)c1cccs1	22µM*
Clc1ccccc1C1(c2ccnc(NCc3ccncc3)n2)CCNCC1	i
O=C(NC1CC(c2nnc(CO)n2C2CC2)C1)C1(c2ccccc2)CCCC1 (stereo not given)	i
Cc1ccncc1-c1c(C)nn2c1N(Cc1cccc(OC(F)(F)F)c1)CCC2	35µM*
CCc1c(C)nn(CC(=O)NCC2CCN(c3cnn(C)c(=O)c3)C2)c1C (stereo not given)	i
O=C(c1ccccc1)N1CCCN(c2nccc(C(F)(F)F)n2)CC1	i
COC(=O)C1=CN(CC(=O)Nc2ccccc2Cl)S(=O)(=O)N=C1C	i
O=S(Cc1ccc(Cl)cc1)Cc1ccc(Cl)cc1Cl (stereo not given)	i
COC(=O)Cn1c(SCCOc2ccccc2OC)nc2ccccc21	i
O=C(CN(CC(=O)NCCO)C(=O)C(=O)N(CC(=O)NCCO)CC(=O)NCCO)NCCO	i
c1cc(-c2ccc3c(c2)OCCCO3)n2nc(C3CCC3)nc2n1	16µM*
CCc1ccc(-n2nc(C)c3c(C(=O)N4CCN(c5ccccc5)CC4)cc(C)nc32)cc1	i
O=C1CC(c2ccccc2F)c2c(n3c(nc4ccccc43)[nH]c2=O)N1 (stereo not given)	i
Cn1c(=O)oc2cc(S(=O)(=O)N3CCC(C(=O)Nc4ccc(F)c(Cl)c4)CC3)ccc21	i
Cc1cc(NS(=O)(=O)c2cn(C)nc2C)no1	i
Cc1nnc2n1CCC(NC(=O)c1ccoc1)CC2 (stereo not given)	i
COCCNC(=O)Cn1ccn2nc(-c3ccc(F)cc3)c(CO)c2c1=O	i
Cc1cc(C)cc(C(=O)N2CCCC3(C2)NC(=O)N(Cc2ccccc2)C3=O)c1 (stereo not given)	i
O=C(c1ccncc1)N1CCC(c2nnc3n2CCNC3)CC1	35µM*
CCn1ccnc1CN(C)c1nccc(-c2ccc(C)nc2C)n1	22µM*
SMILES	KDM5B inh
Cc1nc(-c2c3n(c(=O)n(CC(=O)Nc4cccc(Cl)c4C)c2=O)CCCCC3)no1	i
CC1CCN(C(=O)C2CCN(C(=O)c3ccc(C#N)cc3)CC2)CC1	i
COc1ccc(CN2CCC[C@H]2c2nc(-c3cncnc3N)no2)cc1	i
Cc1cc(N2CCC3(CCCN(CC4CCC4)C3=O)C2)nc2ccccc12 (stereo not given)	28µM*
CSCc1c(C(=O)NCc2nnc3n2CCCCC3)oc2ccccc12	i
CN1CCN(c2nccc3c(=O)cc(N(C)C4CCOCC4)oc23)CC1	40µM*
CCCc1c(C)nc2ncnn2c1Nc1cccc(C)c1	i
O=C(O)c1ccc(CN2CC[C@@H](c3ccc4ccccc4c3)[C@H](O)C2)cc1	i
O=C(Cc1ccccc1)N1CCC12Cc1ccccc1NC2=O (stereo not given)	i
COc1ccc(C2=NOC3(CCN(Cc4cncs4)C3)C2)cc1 (stereo not given)	i
CC(C)(C)C(=O)/C(C#N)=C\c1cn[nH]c1-c1ccccc1	i
Cn1nccc1CN1CCCC2(COc3ccccc3C(=O)N2)C1 (stereo not given)	40µM*
CCOc1ccc(C(=O)Nc2ccc(-n3nncc3-c3ccc(OC)cc3)cc2)cc1	i
Cc1ccccc1-c1ccc2c(n1)CN(CCOc1ccccc1)C(=O)CO2	i
COc1cccc(-c2ccc3ncn(-c4ccc(F)cc4F)c(=O)c3n2)c1	i
Cc1ccccc1NC(=O)COc1ccc2c(c1)OC(C)(C)CC2=O	i
COc1ccc(-c2ccnc(N[C@H]3CO[C@H]4[C@@H]3OC[C@@H]4NS(=O)(=O)c3cccs3)n2)cc1	14µM*
Cc1ccc(OCC(=O)N(C)CC(=O)Nc2c(C)cccc2C)c(Br)c1	i
CCN(C(=O)Cc1nc(-c2ccc(OC)cc2)no1)c1cccc(Cl)c1	i
COc1ccc(C2(c3nc(C4CCOC4)no3)CCCC2)cc1OC (stereo not given)	i
Clc1cnccc1CN1CCNc2cc(-c3ccccc3)ncc2C1	i
CC(C)n1nccc1NC(=O)c1nn(Cc2ccccc2)c(=O)c2ccccc12	i
Cc1ccc(-c2nnn3c2nc(NCCc2ccc(Cl)cc2)c2ccccc23)cc1	i
CCC(=O)Nc1cccc(-c2cn3c(C)csc3n2)c1	i
COC(=O)[C@H](C(C)C)N1Cc2nnn(Cc3ccccc3)c2-c2cc(F)ccc2S1(=O)=O	i
SMILES	KDM5B inh
CC(Oc1ccc2c(=O)c(-c3ccc(Cl)cc3)c(C(F)(F)F)oc2c1)C(=O)O (stereo not given)	i
COc1ccc(OC2CCN(C(C)=O)CC2)c(C(=O)NC(C)Cc2cccs2)c1 (stereo not given)	28µM*
COc1ccccc1Oc1ncccc1CNC(=O)Nc1cccc(C#N)c1	i
Cc1ccc2c(CSc3nnc4ccccn34)cc(=O)oc2c1C	i
COc1ccc(CN2CCC(N3CCOC3=O)CC2)cc1	i
NC(=O)CCS(=O)(=O)CCN1CCN(S(=O)(=O)c2ccc3c(c2)CCC3)CC1	i
O=C(CN1CC(=O)NC1=O)NCc1ccc2[nH]c3c(c2c1)CCCCCC3	22µM*
COc1ccc(-c2nc3c([nH]2)CC(C)(C)CNC3=O)cc1OC	32µM*
COc1ccc(NS(=O)(=O)c2ccc(N/N=C/c3ccsc3)c([N+](=O)[O-])c2)cc1	i
Cc1ccc(C(=O)N2CCC3(C2)C(=NC2CCCC2)NC(=O)N3c2cccnc2)cc1 (stereo not given)	i
c1cc(-c2cc3c(ccn3Cc3ccncc3)c(N3CCOCC3)n2)c2cc[nH]c2c1	20µM*
Cc1cc(C)cc(C(=O)NCCn2c(C)cc3ccccc32)c1	i
Cc1noc(C)c1CC(=O)N1CCCC2(C1)Nc1cccnc1NC2=NC1CCCC1 (stereo not given)	25µM*
O=C1N[C@H](CC(=O)N2CCN(CCc3ccncc3)CC2)C(=O)Nc2ccccc21	i
C[C@]1(CO)[C@H]2Cc3sc(NC(=O)c4ccc(F)cc4)nc3[C@@H](CC(=O)O)[C@]2(C)CC[C@H]1O	i
COc1ccc(NS(=O)(=O)c2cc(NC(=O)c3sccc3C)ccc2N2CCOCC2)cc1	i
COCC1(CNC(=O)c2nc3ccccc3[nH]2)C[C@@H](O)[C@@H](O)C1 (stereo not given in full)	35µM*
FC(F)(F)c1cccc(NC2(c3nnnn3C3CCCCC3)CCCC2)c1	i
COc1ccc(CNC(=O)C2CC(=O)N(c3n[nH]c4cccc(F)c34)C2)cc1 (stereo not given)	i
CC(C)/C=C1\CCCC\C1=N/NC(N)=O	i
Cc1ccc(-n2nc3cc(C)c(NC(=O)c4ccc(Br)o4)cc3n2)cc1	i
COc1cc(C(=O)NCc2c[nH]c3ncccc23)nc2ccccc12	i
O=C(NCCCN1CCN(c2cccc(Cl)c2)CC1)Nc1ccccc1C(F)(F)F	i
CC(C)C[C@@H]1N[C@H](C(=O)NCC2CC2)Cc2cn(Cc3ccncc3)c3cccc1c23	i
COc1cccc(CN2Cc3nc(-c4cnn(Cc5ccccc5)c4)ccc3OCC2=O)c1	i

From PubChem
